High-throughput results as filed in PubChem BioAssay.
An excerpt weighted towards active compounds, which were near 6.5% of everything screened.
FMDV inh – blocks foot and mouth disease virus | FMDV antiviral cell-based qHTS | Potency, µM (highest dose often 57.9 µM), most hits filed as inhibitors | 410,000 compounds, 1.2% hits | AID 1159524; calls by dose curve; tested in HEK293T cells; note: read-out not given here; nearly all actives have a fitted effect of over 45% in size
Vaccinia Venus – vaccinia inhibition (Venus reporter). Vaccinia virus Venus reporter expression, fluorescence. Potency, µM (series often up to 36.5 µM), actives largely listed as inhibitors. 330,000 compounds, 0.46% hits; calls by dose curve; tested in A549 cells; note: nearly all actives have a fitted effect of over 30% in size
HCMV inh – blocks human cytomegalovirus replication | HFF cells, HCMV-luciferase reporter, 72 h; stronger effect = lower value | activity change, negative = inhibition, % at 57.5 µM | 410,000 compounds, 4.5% hits; in the data active = activity change below about -60%; inconclusive = no clear call, values can overlap the other calls; inactive = above about -39%
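HFF cells seeded 16 h at 37C, treated with compounds, infected with luciferase-reporter HCMV at MOI 1 PFU/cell; luciferase read at 72 h post infection, normalized to buffer-only and Salinomycin controls.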
MARV entry inh – Marburg virus entry inhibition. Potency, µM (doses to about 37.8 µM), most hits filed as inhibitors. 300,000 compounds, 1.8% hits. Marburg virus pseudotyped entry inhibition, cell reporter; calls by dose curve; tested in HEK293 cells
Vaccinia mCherry – vaccinia inhibition (mCherry reporter); Potency, µM (highest dose often 36.5 µM), usual class: inhibitors; 310,000 compounds, 0.63% hits; Vaccinia virus mCherry reporter infection, fluorescence; AID 720579; calls by dose curve; tested in A549 cells; note: nearly all actives have a fitted effect of over 35% in size
LASV entry inh – Lassa virus entry inhibition; Lassa virus pseudotype entry inhibition, cell reporter; Potency, µM (doses to about 37.9 µM), usual class: inhibitors; 300,000 compounds, 1.2% hits; AID 540256; calls by dose curve; tested in HEK293 cells; note: nearly all actives have a fitted effect of over 50% in size
Of the large screens only hits and unclear results are named; the others gave an inactive call.

O=c1c2ccccc2nc(/C=C/c2ccccc2O)n1-c1ccccc1O	HCMV inh -98.3 (no result: FMDV inh, Vaccinia Venus, MARV entry inh, Vaccinia mCherry, LASV entry inh)
COc1c(C)cc(C(=O)C2CCCN(C(=O)c3ccc4[nH]ccc4c3)C2)cc1C (stereo not given)	HCMV inh inconclusive, LASV entry inh 4.5µM
CCCCCCOC(=O)C1(O)CC2OC1(C)n1c3ccccc3c3c4c(c5c6ccccc6n2c5c31)C(=O)NC4 (stereo not given)	none (no result: HCMV inh, MARV entry inh, LASV entry inh)
Cc1cc(N2CCCCCC2)nc(-c2ccccc2O)n1	MARV entry inh inconclusive, LASV entry inh inconclusive (no result: Vaccinia mCherry)
CC1CCC(C(C)C)C(OCC(O)CNC(C)c2ccccc2)C1 (stereo not given)	FMDV inh inconclusive, Vaccinia Venus 10µM, HCMV inh -98, MARV entry inh inconclusive, Vaccinia mCherry 10µM, LASV entry inh inconclusive
Cc1ccc(S(=O)(=O)N2CCN(C(=O)COC(=O)C3(C)CC3(Cl)Cl)CC2)c(C)c1 (stereo not given)	FMDV inh inconclusive (no result: Vaccinia Venus, MARV entry inh, Vaccinia mCherry, LASV entry inh)
CCOC(=O)CC1(CCc2ccccc2)Oc2ccccc2N1S(=O)(=O)c1ccc(C)cc1 (stereo not given)	HCMV inh inconclusive (no result: MARV entry inh, LASV entry inh)
Clc1ccc2nc(-c3ccc(Cl)nc3)[nH]c2c1	MARV entry inh 7.94µM, LASV entry inh inconclusive
COc1ccc(/C=N/NC(=O)CSc2nnc(CCCc3ccc(OC)c(C)c3)o2)cc1	Vaccinia Venus inconclusive, MARV entry inh inconclusive, LASV entry inh 7.9µM (no result: Vaccinia mCherry)
COc1cc(NS(=O)(=O)c2ccc(NC(=S)NC(=O)CC(C)C)cc2)nc(OC)n1	Vaccinia Venus inconclusive, Vaccinia mCherry 11µM
CCCC(=O)Nc1ccc(Cl)c(NC(=O)c2cccc(OC)c2)c1	HCMV inh -78.9, LASV entry inh inconclusive
COc1ccc2c(c1)C(NC(C)=O)CCc1cc(OC)c(OC)c(OC)c1-2 (stereo not given)	Vaccinia Venus inconclusive, HCMV inh -67.1, MARV entry inh inconclusive, LASV entry inh inconclusive
Cc1ccc(S(=O)(=O)Cc2ccc(C(=O)NCc3cccs3)o2)cc1	LASV entry inh inconclusive
O=C(Nc1ccccc1C(=O)Nc1ccccc1C(=O)O)c1ccccc1	HCMV inh -60, MARV entry inh inconclusive, LASV entry inh inconclusive
COc1ccc(F)cc1S(=O)(=O)NCC(c1ccco1)S(=O)(=O)c1ccc(F)cc1 (stereo not given)	none (no result: MARV entry inh)
COc1ccc(CCNC(=O)c2ccc(-c3ccc([N+](=O)[O-])cc3Cl)o2)cc1OC	FMDV inh 13µM, MARV entry inh inconclusive, LASV entry inh inconclusive
O=c1c2ccccc2nc(/C=C/c2ccccc2F)n1-c1ccccc1O	FMDV inh inconclusive, HCMV inh -91.5 (no result: Vaccinia Venus, MARV entry inh, Vaccinia mCherry, LASV entry inh)
COc1ccc(-c2c(NC(=O)c3ccco3)oc3ccccc3c2=O)cc1	none (no result: Vaccinia Venus, MARV entry inh, Vaccinia mCherry, LASV entry inh)
Cc1[nH]c2ccccc2c1C(=O)COC(=O)c1c(-c2ccccc2Cl)noc1C	Vaccinia Venus inconclusive, HCMV inh -74.5, MARV entry inh inconclusive, Vaccinia mCherry inconclusive
CN(C(=O)COC(=O)c1ccc(S(=O)(=O)N2CCOCC2)cc1)c1ccccc1	none
CC1(C)CC(=O)C2=C(C1)OC(N)=C(C#N)C2C#Cc1ccccc1 (stereo not given)	FMDV inh inconclusive, MARV entry inh inconclusive
COc1ccc(C(C)(O)c2nc(-c3cccc(F)c3)cs2)cc1 (stereo not given)	none (no result: MARV entry inh, LASV entry inh)
CCc1nn2c(=O)cc(COC(=O)c3ccccc3NC(=O)COc3ccccc3C)nc2s1	none (no result: MARV entry inh)
Cc1nn(CC(=O)NCC(C)c2ccccc2)c(=O)c2cc3ccccc3n12 (stereo not given)	none (no result: LASV entry inh)
Cc1cc(N2CCCCC2)nc(N2CCCCC2)n1	HCMV inh -61 (no result: MARV entry inh, LASV entry inh)
O[Si](CCCN1CCCCC1)(c1ccc(F)cc1)C1CCCCC1 (stereo not given)	FMDV inh inconclusive, MARV entry inh 2.8µM, LASV entry inh 5.2µM
Cc1cc(N2CCOCC2)nc(NCc2ccccc2)n1	Vaccinia Venus inconclusive, MARV entry inh inconclusive (no result: FMDV inh)
CS(=O)(=O)c1ccccc1C(=O)Nc1cccc(-c2nc3ccccc3o2)c1	FMDV inh inconclusive (no result: Vaccinia Venus, MARV entry inh, Vaccinia mCherry, LASV entry inh)
Cc1nc(N2CCN(c3ccccn3)CC2)c2c(C)c(C(=O)N3CCN(c4cccc(Cl)c4)CC3)sc2n1	FMDV inh inconclusive, MARV entry inh inconclusive, LASV entry inh inconclusive
CCN(CC)S(=O)(=O)c1ccc(NC(=O)COc2nc3ccccc3nc2N2CCOCC2)cc1	none
Cc1cccc(-c2nc(CN3CCCC(C(=O)NCc4ccc(Cl)cc4)C3)c(C)o2)c1 (stereo not given)	FMDV inh inconclusive
CCOC(=O)Cn1c(=O)oc2cc(S(=O)(=O)N3CCN(c4ccccc4OC)CC3)ccc21	none
CCC1CN(C(=O)N2CCC(C(=O)NCCC3=CCCCC3)CC2)c2ccccc2O1 (stereo not given)	HCMV inh inconclusive (no result: MARV entry inh)
CCc1c(C)nc(N)nc1N1N=C1SCC#N	none (no result: Vaccinia Venus, Vaccinia mCherry)
O=c1c2ccccc2nc(/C=C\c2ccccc2[N+](=O)[O-])n1-c1ccccc1O	FMDV inh inconclusive, Vaccinia Venus inconclusive, MARV entry inh inconclusive, Vaccinia mCherry inconclusive, LASV entry inh 7.94µM
Cc1[nH]c2c(C(F)(F)F)cccc2c1CCN	MARV entry inh inconclusive (no result: Vaccinia mCherry)
COc1ccc(CCCc2nnc(SCC(=O)N/N=C\c3ccc(O)c(OC)c3)o2)cc1C	FMDV inh 22µM, MARV entry inh inconclusive, LASV entry inh inconclusive (no result: Vaccinia mCherry)
Cc1ccc(NC(=O)CSc2nnc(-c3cccnc3)s2)cc1	none
Cc1onc(-c2ccccc2Cl)c1C(=O)OCC(=O)N1CCC(C)CC1	none (no result: Vaccinia Venus, MARV entry inh, Vaccinia mCherry, LASV entry inh)
CCOC(=O)COc1ccc2ccccc2c1/C=C/[N+](=O)[O-]	FMDV inh 13µM, HCMV inh -99, MARV entry inh 4.5µM, LASV entry inh inconclusive
O=S(=O)(c1ccc(-c2cc(C(F)(F)F)on2)s1)N1CCN(c2ccccc2F)CC1	Vaccinia Venus inconclusive, HCMV inh inconclusive, LASV entry inh inconclusive (no result: MARV entry inh)
COc1ccc(C(=O)C2CCCN(Cc3cccc(C)n3)C2)c(OC)c1 (stereo not given)	MARV entry inh inconclusive, LASV entry inh inconclusive
COc1ccc(F)cc1S(=O)(=O)NCC(c1ccco1)S(=O)(=O)c1cccs1 (stereo not given)	HCMV inh -62.9 (no result: MARV entry inh)
COc1ccccc1NC(=O)c1ccccc1Nc1ccccc1	none
Cc1oc(-c2cccc(Cl)c2)nc1CN1CCC(C(=O)NCCc2ccc(Cl)cc2)CC1	none
COc1ccc2cc(C(=O)C3CCCN(Cc4cccc(C)n4)C3)ccc2c1 (stereo not given)	FMDV inh inconclusive, Vaccinia Venus inconclusive, HCMV inh -67, MARV entry inh 22µM, Vaccinia mCherry inconclusive, LASV entry inh inconclusive
CCNC(=O)CCCN1C(=O)CCn2nc(-c3cccn3C)cc21	none (no result: MARV entry inh)
CN(C)c1ccc(/C=N/N=C2/NC(=O)/C(=C/c3ccc([N+](=O)[O-])cc3)S2)cc1	FMDV inh 8.9µM, MARV entry inh inconclusive, LASV entry inh 2µM
C(=C\c1nc2ccccc2[nH]1)/c1ccccc1	FMDV inh 15.8µM, MARV entry inh inconclusive, LASV entry inh inconclusive (no result: Vaccinia Venus, Vaccinia mCherry)
CC(C)NC(=S)NC(=O)/C=C/c1ccc(F)cc1	HCMV inh -76, MARV entry inh inconclusive
CCOC(=O)COc1ccc(/C=C/[N+](=O)[O-])c(OCC(=O)OCC)c1	FMDV inh 14µM, HCMV inh -105, MARV entry inh 5.2µM, LASV entry inh 21µM (no result: Vaccinia Venus, Vaccinia mCherry)
